Assay [1] in a line: Tanguay_ZF_120hpf_SWIM_legacy: (Legacy) Oregon State University Tanguay Lab 120 Hour Post-fertilization zebrafish Assay for Swim Bladder Malformation (AID 2283654).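 Further: swim bladder malformation in each larva scored yes or no under brightfield.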 In outline:
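Tropical 5D embryos dechorionated at 4 hpf; 1 embryo/well from 6 hpf; static, sealed, dark exposure at 28C until 120 hpf; final DMSO 0.64%; 5uM trimethyltin chloride positive control; swim bladder defect recorded yes/no; dead embryos not scored.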

The nature of assay [2]: Tanguay_ZF_120hpf_TRUN_legacy: (Legacy) Oregon State University Tanguay Lab 120 Hour Post-fertilization zebrafish Assay for Truncated Body (AID 2283655). The method, boiled down: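 Tropical 5D wild-type embryos, dechorionated with pronase at 4 hpf, were placed singly in wells at 6 hpf and statically exposed at 28C until 120 hpf, final DMSO 0.64%. Truncated body was scored present/absent by brightfield microscopy.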

Assay [3] can be described thus: Tanguay_ZF_120hpf_NC_legacy: (Legacy) Oregon State University Tanguay Lab 120 Hour Post-fertilization zebrafish Assay for Notochord and Tail Malformation (AID 2283656). In outline: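 Binary notochord-distortion calls, made by brightfield inspection, form the read-out; activity is fitted in the positive direction against DMSO. Exposure ran statically from 6 to 120 hpf at 28C with 0.64% DMSO.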

Assay [4] in a line: Tanguay_ZF_120hpf_TR_legacy: (Legacy) Oregon State University Tanguay Lab 120 Hour Post-fertilization zebrafish Assay for Touch Response (AID 2283667). The method, boiled down:
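Binary touch-response call at 120 hpf, analysed as gain of signal versus DMSO baseline. Wild-type 5D larvae, static exposure at 28C, 0.64% DMSO final; 5uM trimethyltin chloride as positive control.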

Read-out in assay [5]: ABC Transporter (ABCB1), ABCB1 (gene 5243)
As to the kind of experiment: CLD_ABCB1_6hr: CellzDirect (CLD) Gene Expression Assay for ABC Transporter (ABCB1) at 6 hours (AID 2283659).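 Further: hits raise ABCB1 transcript above the DMSO vehicle baseline.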 In outline: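 ABCB1 transcript measured by quantitative nuclease protection assay, chemiluminescent read-out, 6 h after dosing human hepatocyte cultures (0.2% DMSO vehicle, daily redosing). Activity fitted as increase over DMSO baseline; cytotoxicity flagged by phase-contrast morphology.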

Read-out in assay [6]: Broad substrate specificity ATP-binding cassette transporter ABCG2 (Homo sapiens) (UniProt Q9UNQ0)
Nature of the assay: CLD_ABCG2_6hr: CellzDirect (CLD) Gene Expression Assay for ABC Transporter (ABCG2) at 6 hours (AID 2283660). In outline: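 ABCG2 mRNA induction measured by qNPA chemiluminescence in human primary hepatocyte cultures, 6 h post-dose. Chemicals tested at several concentrations against a 0.2% DMSO vehicle; positive-direction fit relative to DMSO.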

Read-out in assay [7]: xenobiotic metabolism (CYP1A1), CYP1A1 (gene 1543)
Nature of the assay: CLD_CYP1A1_6hr: CellzDirect (CLD) Gene Expression Assay for xenobiotic metabolism (CYP1A1) at 6 hours (AID 2283661). In outline: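 Read-out 6 h post-dose: qNPA chemiluminescent quantitation of transcript induction against 0.2% DMSO. Cells were cultured primary human hepatocytes from two separate donor preparations; phase-contrast morphology annotated apparent cytotoxicity.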

Read-out in assay [8]: xenobiotic metabolism (CYP2C9), CYP2C9 (gene 1559)
As to the kind of experiment: CLD_CYP2C9_6hr: CellzDirect (CLD) Gene Expression Assay for xenobiotic metabolism (CYP2C9) at 6 hours (AID 2283664). The method, boiled down:
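Readout is qNPA chemiluminescence of CYP2C9 mRNA, taken 6 h after dosing of cultured human liver primary cells at several concentrations. Activity is the increase over 0.2% DMSO baseline. Morphology-based cytotoxicity flagged yes/no.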

Read-out in assay [9]: alkyl and aryl transferase (GSTA2), GSTA2 (gene 2939)
Nature of the assay: CLD_GSTA2_6hr: CellzDirect (CLD) Gene Expression Assay for alkyl and aryl transferase (GSTA2) at 6 hours (AID 2283666). In outline:
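GSTA2 transcript induction at 6 h, quantified by nuclease protection (qNPA) with chemiluminescent detection, in human liver primary hepatocytes exposed to several compound concentrations with 0.2% DMSO as baseline; phase-contrast morphology annotated apparent cytotoxicity.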

Read-out in assay [10]: organic anion transporter (SLCO1B1), SLCO1B1 (gene 10599)
As to the kind of experiment: CLD_SLCO1B1_6hr: CellzDirect (CLD) Gene Expression Assay for organic anion transporter (SLCO1B1) at 6 hours (AID 2283668).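 Further: active means mRNA induction above DMSO baseline.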 The method, boiled down:
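SLCO1B1 mRNA induction measured 6 h after dosing by quantitative nuclease protection with chemiluminescent read-out, in human primary hepatocyte cultures given chemicals at several concentrations (vehicle 0.2% DMSO). Increase over DMSO baseline fitted; morphology-based cytotoxicity annotated yes/no.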

Read-out in assay [11]: sulfotransferase (SULT2A), SULT2A1 (gene 6822)
As to the kind of experiment: CLD_SULT2A_6hr: CellzDirect (CLD) Gene Expression Assay for sulfotransferase (SULT2A) at 6 hours (AID 2283669).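 Further: hits raise transcript level above the DMSO vehicle baseline.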 In outline:
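Measured 6 h after dosing, SULT2A1 mRNA in human hepatocyte lysates was quantified by S1 nuclease protection with chemiluminescent detection. Increases fitted against 0.2% DMSO vehicle baseline; phase-contrast cytotoxicity recorded yes/no.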

Read-out in assay [12]: glucuronosyltransferase (UGT1A1), UGT1A1 (gene 54658)
Nature of the assay: CLD_UGT1A1_6hr: CellzDirect (CLD) Gene Expression Assay for glucuronosyltransferase (UGT1A1) at 6 hours (AID 2283672). In outline:
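UGT1A1 mRNA induction, read by quantitative nuclease protection assay, 6 h after dosing primary human hepatocytes (two donors, 0.2% DMSO vehicle). Gain of signal fitted relative to vehicle.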

Read-out in assay [13]: xenobiotic metabolism (CYP1A1), CYP1A1 (gene 1543)
Nature of the assay: CLD_CYP1A1_24hr: CellzDirect (CLD) Gene Expression Assay for xenobiotic metabolism (CYP1A1) at 24 hours (AID 2283673). In outline:
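Transcript levels were read at 24 h by qNPA chemiluminescence in human liver primary cells. Cells got daily fresh dosing at multiple concentrations (vehicle 0.2% DMSO). Induction fitted upward against DMSO; phase-contrast cytotoxicity annotated.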

Read-out in assay [14]: solute carrier (SLC10A1), SLC10A1 (gene 6554)
Nature of the assay: LTEA_HepaRG_SLC10A1: Life Technologies and Expression Analysis (LTEA) Assay for solute carrier (SLC10A1) using HepaRG (AID 2283657; active means hit-call score of the fitted dose curve at least 0.9, where 1 is the maximum; inactive means score below 0.9). Particulars: mRNA level, 48 h; actives raise or lower the signal. In outline: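 HepaRG, 48 h exposure, 8-pt half-log curve from 100 uM in 0.5% DMSO, duplicates. Read-out: TaqMan qRT-PCR of SLC10A1 mRNA, normalized to three housekeeping genes. Gain/loss fit vs DMSO baseline.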

Read-out in assay [15]: matrix metalloproteinase-1 (MMP1), MMP1 (gene 4312)
As to the kind of experiment: LTEA_HepaRG_MMP1: Life Technologies and Expression Analysis (LTEA) Assay for matrix metalloproteinase-1 (MMP1) using HepaRG (AID 2283658; active means hit-call score of the fitted dose curve at least 0.9, where 1 is the maximum; inactive means score below 0.9). Particulars: mRNA level, 48 h; actives raise or lower the signal. In outline:
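Differentiated HepaRG cells, plated 48 h then switched to serum-free induction medium, were exposed in duplicate for 48 h to eight half-log concentrations up to 100 uM in 0.5% DMSO; MMP1 mRNA measured by qRT-PCR, normalized to ACTB, GAPDH, POLR2A.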

Assay [16] has as its system Thyroperoxidase (TPO), gene 54314. As to the kind of experiment: CCTE_Simmons_AUR_rTPO: CCTE's Amplex UltraRed Assay for Thyroperoxidase (TPO) Inhibition, Simmons Lab (AID 2283662).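 On AC50: potency for loss of signal meaning inhibition of peroxidase activity.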 The method, boiled down: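 Endpoint is decreased Amplex UltraRed fluorescence after a 30-min, 37C reaction of rat thyroid microsomes with 300 uM H2O2. Eight test concentrations (5 nM–87.5 uM final) in 0.5% DMSO, three biological replicates each.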

Read-out in assay [17]: Cytochrome P450 (CYP24A1_1), CYP24A1 (gene 1591)
Nature of the assay: LTEA_HepaRG_CYP24A1_1: Life Technologies and Expression Analysis (LTEA) Assay for Cytochrome P450 (CYP24A1_1) using HepaRG (AID 2283671; active means hit-call score of the fitted dose curve at least 0.9, where 1 is the maximum; inactive means score below 0.9). Particulars: mRNA level, 48 h; actives raise or lower the signal. The method, boiled down: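 Readout is CYP24A1 transcript level by qRT-PCR, normalized to three housekeeping genes, with gain or loss of signal fitted against 0.5% DMSO. Human HepaRG cells received compound for 48 h at up to 100 uM.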

Read-out in assay [18]: xenobiotic metabolism (CYP1A2), CYP1A2 (gene 1544)
As to the kind of experiment: CLD_CYP1A2_6hr: CellzDirect (CLD) Gene Expression Assay for xenobiotic metabolism (CYP1A2) at 6 hours (AID 2283663). The method, boiled down: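 mRNA levels quantified by quantitative nuclease protection assay with chemiluminescence, 6 h after dosing human primary hepatocyte cultures (two donors) across several concentrations, vehicle 0.2% DMSO. Induction fitted upward versus DMSO; phase-contrast cytotoxicity annotated.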

A short description of assay [19]: CLD_ACTIN_24hr: CellzDirect (CLD) Gene Expression Assay for Baseline Control (Actin) at 24 hours (AID 2283670). The method, boiled down: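 This 24 h qNPA (S1 nuclease protection, chemiluminescence) actin transcript readout in cultured human liver primary cells serves as baseline control. Signal is fitted upward relative to 0.2% DMSO; chemicals tested at multiple concentrations across two donor preparations.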

Read-out in assay [20]: ABC Transporter (ABCB11), ABCB11 (gene 8647)
Nature of the assay: CLD_ABCB11_24hr: CellzDirect (CLD) Gene Expression Assay for ABC Transporter (ABCB11) at 24 hours (AID 2283674; active means hit-call score of the fitted dose curve at least 0.9, where 1 is the maximum; inactive means score below 0.9). In outline: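 ABCB11 transcript was quantified by qNPA chemiluminescence in cultured human liver hepatocytes 24 hours after dosing. Fresh dosing solutions were applied on consecutive days, against a 0.2% DMSO vehicle. Cytotoxicity was noted by phase-contrast morphology.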

Results filed as inconclusive are left out. The source made the active and inactive calls. How the source made its calls, unless noted: active means hit-call score of the fitted dose curve at least 0.9, where 1 is the maximum; inconclusive means response in the unintended direction; inactive means score below 0.9.

Chain of Broad substrate specificity ATP-binding cassette transporter ABCG2 (Homo sapiens) (Q9UNQ0 whole entry, looked up): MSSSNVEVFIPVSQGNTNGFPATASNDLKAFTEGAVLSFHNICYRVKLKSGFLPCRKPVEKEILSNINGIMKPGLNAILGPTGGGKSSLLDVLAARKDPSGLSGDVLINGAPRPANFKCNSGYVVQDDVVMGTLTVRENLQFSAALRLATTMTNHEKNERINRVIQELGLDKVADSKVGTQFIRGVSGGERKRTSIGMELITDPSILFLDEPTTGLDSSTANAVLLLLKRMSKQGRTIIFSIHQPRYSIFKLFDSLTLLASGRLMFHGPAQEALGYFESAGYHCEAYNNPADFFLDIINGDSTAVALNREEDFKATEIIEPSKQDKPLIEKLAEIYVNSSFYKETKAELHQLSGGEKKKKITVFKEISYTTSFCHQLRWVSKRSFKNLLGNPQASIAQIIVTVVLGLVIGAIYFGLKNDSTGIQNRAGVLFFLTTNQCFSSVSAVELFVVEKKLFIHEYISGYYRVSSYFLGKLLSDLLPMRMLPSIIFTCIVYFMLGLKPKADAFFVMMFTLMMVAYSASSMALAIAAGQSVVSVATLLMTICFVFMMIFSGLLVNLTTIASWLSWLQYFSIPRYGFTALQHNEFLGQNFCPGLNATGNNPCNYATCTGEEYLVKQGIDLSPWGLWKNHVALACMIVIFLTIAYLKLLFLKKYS

With `C=CC(=O)NCNC(=O)C=C`, the call in assay [1], in [2], in [3] and in assay [4] was inactive.

As usually defined, the AC50 is the concentration giving half of the maximal activity seen. Turning to `CCC(C)(CC)c1cc(NC(=O)c2c(OC)cccc2OC)on1`, the compound was called inactive in assay [1], in assay [2], in assay [3], in assay [5], in assay [6] and in [7]. Moreover, the compound was called inactive in assay [8], in assay [9], in assay [4], in [10], in [11] and in assay [12]. Further, the AC50 in [13] was 20 µM (active).

Regarding `O=S(=O)(O)C(F)(F)C(F)(F)C(F)(F)C(F)(F)F`, the call in assay [1], in assay [2] and in [3] was inactive.

Regarding `Cc1cc(-c2ccc(N)c(C)c2)ccc1N`, the compound was classed as inactive in assay [1], in assay [2], in assay [3] and in [4].

Turning to `O=C(O)C(F)(F)C(F)(F)C(F)(F)C(F)(F)C(F)(F)C(F)(F)C(F)(F)C(F)(F)C(F)(F)F`, the outcome in assay [1], in [2], in assay [3], in [4] and in [17] was inactive. The figures for the AC50 in [14], in [15] and in assay [16] were 23.3 µM (active), 72.2 µM (active) and 22.7 µM (active), respectively.

For the compound `Oc1ccc(C(c2ccc(O)cc2)(C(F)(F)F)C(F)(F)F)cc1`, the compound was classed as inactive in assay [1] and in [3]. Also, the AC50 in [2] was 53 µM (active); in assay [16], 21.7 µM (active); in assay [4], 52.8 µM (active).

With `C[C@]12CCC(=O)C=C1CC[C@@H]1[C@@H]2CC[C@]2(C)C(=O)CC[C@@H]12`, the call in [1], in assay [2], in assay [3] and in assay [16] was inactive. The AC50 in assay [4] is 26.8 µM (active).

`Clc1ccc(C(c2ccccc2Cl)C(Cl)(Cl)Cl)cc1` (stereo not drawn): the compound was classed as inactive in assay [1], in assay [2] and in assay [3].

For the compound `Clc1ccc(Cl)cc1`, the outcome in assay [14], in assay [15] and in assay [17] was inactive.

On to `CC1=C2C[C@H]3[C@@H](CC=C4C[C@@H](O)CC[C@@]43C)[C@@H]2CC[C@]12O[C@@H]1C[C@H](C)CN[C@H]1[C@H]2C`, for which the outcome in [14], in [15] and in assay [17] was inactive.

`CCSC(=O)N(CC)C1CCCCC1`: the call in assay [5], in assay [7], in [18], in [8], in [10] and in [19] was inactive. The outcome in assay [12] and in assay [20] was inactive.

As for `CN(C)c1nc(=O)n(C2CCCCC2)c(=O)n1C`, the compound was called inactive in [5], in assay [6], in [7], in assay [18], in assay [8] and in assay [9]. In addition, the outcome in [11], in assay [19] and in [12] was inactive.

(Values after PubChem BioAssay (EPA / NIEHS).)
